Assay results as given in PubChem BioAssay AID1688 (National Center for Advancing Translational Sciences (NCATS), 2009).
The campaign covered roughly 220,000 compounds. About 2,400 (1.1%) were called active. Another 7% or so got no clear call; they are omitted. The sample as a whole holds a higher share of actives than the screen did. Unmarked numbers belong to inactive results. Calls come from the whole dose curve; as a rule, active = well fitted inhibition curve with a large enough effect; inconclusive = small, poorly fitted or top-dose-only effect, or effect the other way; inactive = no such curve, though single readings can be large or run the other way.

Experiment: qHTS Multiplex Assay to Identify Dual Action Probes in a Cell Model of Huntington: Aggregate Formation (GFP); note: nearly all actives have a fitted effect of over 60% in size
Conditions: PC12 HttQ103-GFP aggregates, Acumen cytometry, 40 h; series mostly up to 9.22 µM; activity change, negative = inhibition: at the top concentration
Source text: NIH Chemical Genomics Center [NCGC]
NIH Molecular Libraries Probe Production centers Network [MLPCN]
Assay Submitter (PI): Wei Zheng
Huntington's disease is a neurodegenerative disorder caused by a trinucleotide repeat expansion in Exon 1 of the Huntingtin gene. The CAG trinucleotide encodes glutamine and polyglutamine expansions cause cell death in selective areas of the brain. Huntington polyglutamine repeats have the tendency to form aggregates which are observable in later stages of the disease. The exact nature of the aggregates, whether toxic, protective, or insignificant, is unclear.
A stable PC12 cell line containing a gene fusion of Exon 1 of the Huntingtin gene linked to GFP under the control of the inducible ecdysone promoter were used as the cell-based model of Huntington Disease for high throughput screening. Exon 1 of the Huntingtin gene contained an expansion of 103 polyglutamines (Q103) which, when expressed, caused cell death and distinct, bright GFP aggregates. The amount of cell death and the size and intensity of GFP aggregates increased over time and induction level. The cell death were quantified with a measurement of ATP content in the cells. A maximal 40-50% of cell death was observed when the Huntington gene was induced in this cell line.
We optimized this assay in a homogeneous 1536 well format. A quantitative high throughput screen (qHTS) was conducted on the PC12 cells which were induced to express the toxic fusion construct. Small molecules which reduced aggregate formation were identified bu using a laser scanning cytometer calibrated to detect the aggregates in cell lysates.
PC12 cells stably containing a construct with an ecdysone inducible promoter expressing GFP fused to the exon 1 of HTTQ103 (Huntington protein which containing a 103 ployglutamine expansion) were used.
NCGC Assay Protocol Summary:
Sequence, Parameter, Description
1, Reagent, 5 uL 1500 cells/well 1536 TC treated White clear bottom plate
2, Compound, 23 nL Tebufenozide inducer (100 nM final) to all columns
3, Compound, 23 nL 40 uM to 0.5 nM Libraries
5, Reagent, 5 ul ATPLite cell death assay reagent
6, Detector, Aggregate quantitation by Acumen Explorer
Media consisted of phenol red free DMEM + 5% equine serum (Hyclone # SH30072.03 ), 5% supplemented Bovine Calf Serum (Hyclone # SH30074.03 ), 1x pen/strep, no G418
Acumen Explorer was used to quantitate GFP aggregates using the following criteria: […] laser excitation, 500-530 nm emission, the PMT was set at a voltage of 450 volts, and objects ranging in size of […] in size having a signal of 6 STDEV above background were collected.
Control columns: 1 = DMSO, 2= 2 uM teb dilns (1:1), 4 = 100 nM Teb inducer. Sample columns received 100 nM Teb.
% is set by controls: 0 for no effect and ±100 for the full control effect.

SMILES | activity change, negative = inhibition | Potency
Cc1nc2ccccc2c(C)c1C(=O)c1ccc(F)cc1 |  | 7.94 µM (active)
CCOC(=O)c1c(C)[nH]c2c1-c1ccccc1C(=O)C2=O |  | 5.01 µM (active)
Cc1cc(C(=O)CSc2nc(N)cc(=O)[nH]2)c(C)n1Cc1ccco1 | 0.897% | 
O=C(O)Cc1ccc(-c2ccccc2)cc1 | 4.1% [at 46.1 µM] | 
CCc1cc2c(N3CCN(c4nnc(CC)s4)CC3)ncnc2s1 |  | 17.8 µM (active)
CC(C)OCCCNc1ncnc2c1[nH]c1ccc(F)cc12 |  | 2.24 µM (active)
Cc1nc2c(-c3ccccc3)c(C)[nH]n2c(=O)c1Cl |  | 10 µM (active)
Cc1cccc(C)c1NC(=O)NC1=CCCN1C | -4.99% [at 46.1 µM] | 
CCNc1nc(Oc2ccc(C(=O)OC)cc2)nc(N2CCOCC2)n1 | 12.1% | 
Cc1ccc(Cn2c(SCC(=O)N/N=C/c3ccccc3OCC(=O)O)nc3ccccc32)cc1 | 17.6% | 
COC(=O)c1ccccc1Sc1c(/C=N/OCc2ccc(Cl)cc2)c(C(F)(F)F)nn1C | -26.1% [at 46.1 µM] | 
CCN(CCNC(=O)C1=C(C)C(=O)OC12CCC(C)CC2)c1ccccc1 (stereo unspecified) | -10.9% | 
O=[N+]([O-])c1cc(Br)c(O)c(/C=N/Nc2nc3ccccc3s2)c1 |  | 5.01 µM (active)
Cc1ccc(C(=O)Nc2nnc(-c3cccs3)s2)cc1C | 0.134% [at 46.1 µM] | 
COc1ccc(-c2[nH]ncc2/C=N/NC(=O)c2cc(Br)ccc2O)c(OC)c1 | -30.4% [at 46.1 µM] | 
Cn1nc(C(F)(F)F)c(-c2ccc(F)cc2)c1NC(=O)CSCC(=O)O | -3.17% | 
COC(=O)c1ccc(CN(c2ccccc2OC)S(=O)(=O)c2cccs2)o1 | -2.95% [at 46.1 µM] | 
Cc1ccc(C(=O)NNc2ncnc3ccccc23)cc1 | -15% | 
O=C(Nc1nc2ccc([N+](=O)[O-])cc2s1)c1ccncc1 | 16.4% | 

SMILES | activity change, negative = inhibition | Potency
Cc1ccc2c(c1)c1ncn(Cc3ccc(F)cc3)c(=O)c1n2C | -13.6% | 
O=C(CCl)Nc1ccc(Sc2ccc(NC(=O)CCl)cc2)cc1 | 21.2% | 
CSC1=NC2(C)CCCCC2C12C=CC(=O)C=C2 (stereo unspecified) | 7.52% | 
Cc1cccc(Cn2c(SCCO)nc3c2c(=O)n(C)c(=O)n3C)c1 | -20.3% [at 46.1 µM] | 
O=C(O)c1ccc(NC(=O)C2CCCCC2)cc1 | 8.31% [at 46.1 µM] | 
Cc1nn(Cc2ccc(Cl)c(Cl)c2)c(C)c1NC(=O)c1cc(C2CC2)on1 |  | 17.8 µM (active)
Clc1cccc(-c2nc(NCC3CCCO3)c3ccccc3n2)c1 (stereo unspecified) | -25.1% [at 46.1 µM] | 
COc1cc(/C=N/Nc2nc3ccccc3s2)ccc1O | 3.68% | 
COc1cccc(OC)c1C(=O)Nc1ccc(Cc2ccncc2)cc1 | 9.12% [at 46.1 µM] | 
COc1ccc(CC(=O)NCC(=O)N/N=C/c2cc(Br)ccc2OC)cc1 | 9.05% | 
CN(C)N=Nc1ccc2nc[nH]c2c1 | 9.84% | 
Cn1nnc(NC(=O)CSc2ncn[nH]2)n1 | -1.4% [at 46.1 µM] | 
CN(c1ccc(OCC(=O)NC2=NCCS2)cc1)S(=O)(=O)c1ccc(F)cc1 | -8.7% | 
COc1ccc(C2(C#N)CCC(C(=O)O)CC2)cc1OC1CCCC1 (stereo unspecified) | 3.74% [at 46.1 µM] | 
O=C(Cc1ccc2c(c1)CCCC2)Nc1ccccc1Cl | -12.7% [at 46.1 µM] | 
Cc1nnc(C)c2c(C)n(N)c(C)c12 | 0.29% | 
COC(=O)C1=C(C)N(C)C(=S)NC1c1ccccc1 (stereo unspecified) |  | 3.16 µM (active)
COC(C(=O)Nc1ccc(C(C)=O)cc1)c1ccccc1 (stereo unspecified) | 3.95% [at 46.1 µM] | 
CCn1c(/C=C/c2ccc([N+](=O)[O-])o2)nc2ccccc2c1=O |  | 11.2 µM (active)

SMILES | activity change, negative = inhibition | Potency
COCCN1C2=C(COC(C)(C)C2)C(=S)NC1c1ccccc1 (stereo unspecified) | 23.8% | 
O=C(Nc1cc(Cl)cc(Cl)c1)C(NCCCO)c1ccccc1 (stereo unspecified) | 2.63% [at 46.1 µM] | 
CCCC(=O)Nc1nnc(-c2ccccc2)o1 | -9.12% | 
COc1ccc(Nc2nc(-c3ccccc3)cs2)cc1 | 15.7% [at 46.1 µM] | 
O=C(O)Cc1csc(NC(=O)CSc2nnnn2-c2ccc(O)cc2)n1 | -3.49% | 
O=C(O)CCC(=O)Nc1nc2ccc([N+](=O)[O-])cc2s1 | -9.22% [at 46.1 µM] | 
Clc1ccc(CSc2nnc3c(n2)[nH]c2ccccc23)cc1 | -6.63% | 
CCOC(=O)CSc1nnc(NC(=O)c2cccc(S(=O)(=O)N3CCCCC3)c2)s1 | 0.38% [at 46.1 µM] | 
c1coc(CNc2ncnc3ccccc23)c1 |  | 7.94 µM (active)
COc1ccc(C(=O)Nc2ccc(S(=O)(=O)NC(C)C)cc2)cc1 | -3.78% [at 46.1 µM] | 
CC1CCCCN1S(=O)(=O)c1ccc(C(=O)Nc2nnc(-c3cccs3)o2)cc1 (stereo unspecified) |  | 11.2 µM (active)
Cc1ccccc1Nc1c(-c2ccccc2)nc2ncccn12 | 18.6% | 
Cc1ccc2c(c1)c1ncnc(N3CCc4ccccc4C3)c1n2C |  | 11.2 µM (active)
CCCCC(C(=O)OCC(=O)c1ccc(OC)cc1)N1C(=O)c2ccccc2C1=O (stereo unspecified) | -15.5% [at 46.1 µM] | 
O=C(Nc1cn(-c2ccccc2)nc1-c1ccccc1)c1ccccc1 | -21% [at 46.1 µM] | 
CCN(CC)S(=O)(=O)c1ccc(Cl)c(NC(=O)c2ccncc2)c1 | -14.4% | 
Cc1c(S(=O)(=O)NCc2ccccc2)c(=O)n(C)c(=O)n1C | 34.1% | 
CC1=CC(C)(C)NC(=S)N1NC(=O)c1ccccc1Cl | -29.3% | 
